Compound activity as filed in PubChem BioAssay.
TDP43 rescue = qHTS of TDP-43 Inhibitors. TDP-43 expressing yeast growth rescue, BacTiter-Glo, 24 h. Potency, µM (series often up to 46.1 µM), most hits filed as activators. actives 1.8% (n = 410,000). AID 652104, 2013; note: nearly all actives have a fitted effect of over 50% in size
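Yeast cells expressing TDP-43 under galactose induction are exposed to compounds for 24 hr at 30 deg C. BacTiter-Glo luminescence measures growth, so protective compounds score as activators.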
FUS yeast rescue = qHTS for Suppressors of FUS Proteinopathy: Primary screen using FUS-linked yeast assay; S. cerevisiae FUS-expressing, growth rescue, OD600, 24 h; Potency, µM (titrated, usually from 76.6 µM), actives largely listed as activators; actives 0.24% (n = 390,000); note: nearly all actives have a fitted effect of over 55% in size
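Read-out: OD at 600 nm after 24hr at 30C, reporting rescue of FUS-induced yeast toxicity. Cells at OD 0.005 in galactose (2%) minimal medium; compounds tested in a dilution series; CP55940 titration from 92uM final as control.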
Abeta rescue = qHTS for compounds that reverse cellular toxicity of Amyloid beta (A-beta) peptide in yeast: Primary Screen; yeast expressing A-beta42, growth rescue, OD600, 48 h; response scale: 0% DMSO, 100% iron-clioquinol control; Potency, µM (series often up to 46.1 µM), most hits filed as activators; actives 0.063% (n = 410,000); note: nearly all actives have a fitted effect of over 55% in size
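Growth rescue measured by 600 nm absorbance after 48 h yeast culture at 30 C with compound. Values normalized between DMSO and an equimolar ferric chloride plus clioquinol control.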
aSyn rescue = qHTS of alpha-syn Inhibitors | actives 0.14% (n = 370,000) | AID 652106, 2013 | Yeast expressing alpha-synuclein, growth rescue, BacTiter-Glo, 24 h | Potency, µM (doses to about 46.1 µM), hits mostly activators; note: nearly all actives have a fitted effect of over 65% in size
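Rescue of yeast growth: cells expressing toxic alpha-synuclein, induced in galactose at OD600 0.02, incubated with compound 24 h at 30 C. ATP luminescence quantified growth; inhibitors of toxicity appear as activators.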
A number is an active result; n = inactive; u = inconclusive; x = no result given; ! = not active in a repeat. A selection: hits, their analogues and other compounds. The true share with any hit is near 2.1%. Calls come from the whole dose curve; as a rule, active = well fitted curve in the direction sought with a large enough effect; inconclusive = small, poorly fitted or top-dose-only effect, or another doubt; inactive = no such curve, though single readings can be large; an effect the other way counts as inactive or inconclusive.

SMILES	TDP43 rescue	FUS yeast rescue	Abeta rescue	aSyn rescue
CC(C)Nc1ncnc2c1cnn2-c1ccccc1	u	n	n	n
COC(=O)c1sccc1Oc1c(Cl)cccc1[N+](=O)[O-]	20µM	n	n	n
CN(C)CCNC(=O)c1cccc2c(-c3ccc(F)c(F)c3)coc12	n	n	n	n
COc1ccc(-c2ccc(C(=O)Nc3cccc(NS(C)(=O)=O)c3)c3occc23)c(C)c1	14µM	u	n	n
S=C(Nc1ccc(Cl)c(Cl)c1)Nc1nnc(-c2ccncc2)s1	x	n	x	x
O=C(N/N=C/c1cc(Cl)ccc1O)c1ccccc1Br	12.6µM	n	u	14.1µM
COc1cccc(CNc2ccc([N+](=O)[O-])cc2C)c1	16µM	n	n	n
CCN(Cc1nc2ccccc2c(=O)[nH]1)C(=O)c1cccc(OCc2c(C)noc2C)c1	n	n	n	n
N#C/C(=C\c1ccc(-c2ccccc2C(=O)O)o1)c1nc2ccccc2[nH]1	22.4µM!	n	n	n
CCOC(=O)[C@]12CCCC=C1N(Cc1ccc(OC)cc1)C(=O)[C@@H]2CC(=O)NCCC(C)C	x	n	x	x
Cc1cc(C)c(NC(=O)/C=C\C(=O)O)c([N+](=O)[O-])c1	16µM	n	n	n
O=C(NC(=S)Nc1ccccc1Br)C1CCCCC1	15.8µM	x	n	n
COc1ccc(C2=NOC(Cn3nc(-c4ccccc4)cc3C(=O)NCc3cccs3)C2)cc1 (stereo not given)	n	32µM	n	n
N/C(=N\OC(=O)c1ccc(Cl)c(Cl)c1)c1cccnc1	6.3µM	n	n	n
Cc1ccccc1OCC(=O)Nc1ccccc1NC(=O)c1ccco1	n	n	n	n
O=C(C1=C(O)/C(=C/c2ccc(O)cc2)CCC1)C(F)(F)F	22µM	n	n	n
CCOC(=O)c1ccc(N/C=C/C(=O)c2ccccc2)cc1	n	n	n	n
O=C(Oc1cccc(-n2cnnn2)c1)C1CCCCC1	11µM	n	n	x
OC(c1ccccc1)c1nc(/C=C/c2ccccc2)cs1 (stereo not given)	14.1µM	n	n	n
CNC(=O)COc1ccc(NC(=O)CCn2nc(-c3ccc(C)cc3)c3ccccc3c2=O)cc1	u	n	n	x
CCc1cc(/C=C/c2ccnc3ccccc23)ccc1N(C)C	x	x	x	n
COc1ccc(CNC(=O)c2cc(-c3cccs3)on2)cc1	5.62µM	n	n	n
CCOC(=O)[C@@]12CCC3=C1N(CCC3)C(=O)[C@H](CC(=O)N1CCSCC1)C2	x	n	x	x
COc1ccc(OCC(=O)Nc2nc3c(s2)CCCC3)cc1	u	n	n	n
Cc1ccc(CN=c2c([N+](=O)[O-])nn(-c3cccc(C)c3)n2O)cc1	15.8µM	n	n	n
SMILES	TDP43 rescue	FUS yeast rescue	Abeta rescue	aSyn rescue
CC(C)(C)c1ccc(OCCC(=O)Nc2ccc(N3CCOCC3)cc2N2CCOCC2)cc1	n	40µM	n	n
CCn1c(Cc2cccs2)nnc1SCC(=O)Nc1cccc2ccccc12	x	n	x	x
Cc1cccc(-c2cc(NC(=O)c3ccccc3C)n(-c3ccccc3)n2)c1	20µM	n	n	x
CCOc1ccccc1C(=O)Nc1cccc2ccc(C)nc12	20µM	n	n	x
Cn1ccc2ccc(C3=CC(=O)C[C@H](c4ccc(F)cc4)C3)cc21	16µM	n	n	n
COc1ccc(C(=O)Nc2nnc(S(=O)(=O)N(C)c3ccc(C)cc3)s2)cc1	n	n	n	x
CCOC(=O)c1cc2c(C)n(-c3ccc(OCC)cc3)c(C)c2ccc1=O	n	x	n	n
COc1cccc(-c2nnc(-c3ccc(C)o3)o2)c1	n	n	n	n
COc1ccccc1OCC(=O)OC/C(O)=C(\C#N)c1nc2ccccc2[nH]1	n	n	n	n
COc1ccc(S(=O)(=O)N2CCN(C(=O)c3oc4ccccc4c3C)CC2)cc1	11.2µM	u	n	n
COc1ccccc1C(=O)OCc1cc(=O)n2c(C)csc2n1	35µM	n	n	x
CC1Oc2ccccc2N(CC(=O)c2cccc(Cl)c2)C1=O (stereo not given)	15.8µM	n	n	n
CCc1nnc(NC(=O)c2ccc(S(=O)(=O)N3CCCC(C)C3)cc2)o1 (stereo not given)	u	n	u	22µM
CC1(Cc2ccc(Cl)cc2)C(=O)Nc2ccc(-c3ccc(F)c(Cl)c3)cc21 (stereo not given)	n	n	n	n
COc1ccccc1C(=O)Nc1ccc(-c2cc(C(F)(F)F)nn2-c2ccccc2)cc1	n	u	n	x
CC(=O)c1cccc(NC(=O)C2(C)Cc3c(-c4ccccc4)ccnc3O2)c1 (stereo not given)	20µM	n	n	n
CC(C)(C)c1ccc(/C=N/Nc2ccc(C(=O)O)cc2)cc1	15.8µM	n	n	n
O=C(Cn1nc(-c2ccccc2)ccc1=O)NCc1ccc(F)cc1Cl	n	n	n	x
COC(=O)[C@]12C[C@H](CC(=O)NCc3ccc(C)o3)C(=O)N(Cc3ccccc3)C1=C[C@H](COCc1ccccc1)O[C@@H]2C	x	35.5µM	x	x
O=[N+]([O-])c1ccc(SNc2ccccc2)c([N+](=O)[O-])c1	u	x	n	n
COc1ccc(CN(C)C(=O)C2CCCN(c3nc4ccccc4o3)C2)cc1 (stereo not given)	x	n	x	x
CCc1cc(C(=O)N2CCN(c3ccccc3OC)CC2)sc1C	13µM	n	n	n
COc1ccccc1OCC(=O)/C=C1/N(C)c2ccccc2C1(C)C	14µM	n	n	n
COc1cc(OC)c2c(=O)cc(-c3ccccc3)oc2c1	35.5µM	n	n	n
CNC(=S)N1CCC(Cc2ccccc2)CC1	n	n	u	n
SMILES	TDP43 rescue	FUS yeast rescue	Abeta rescue	aSyn rescue
O=C(N/N=C\c1cc(Br)cs1)C1COc2ccccc2O1 (stereo not given)	35µM	n	u	n
Cc1ccc(CCNC(=O)C2CCCN(S(=O)(=O)c3c(C)noc3C)C2)cc1 (stereo not given)	n	n	n	n
Cc1ccc(SCc2nc(N)nc(Nc3ccccc3C)n2)c(C)c1	u	n	u	n
S=C(c1cccs1)N1CCN(c2ccccc2)CC1	17.8µM	x	n	n
FC(F)(F)c1cc(CNC2CCC23CCCCC3)ccc1Cl (stereo not given)	x	n	x	x
Cc1ccc(-c2nc(C3CCCN(S(=O)(=O)c4ccc(Cl)s4)C3)no2)cc1 (stereo not given)	x	n	x	x
